Some of the results follow. The hit rate among all sequences tested is not known here.
Biological target: furin, P09958
Experiment: furin cleavage Z-score vs untreated control; higher = more cleavage, active = 3.5 or more, inactive = 1 or less, 8 variable residues between constant flanks
Procedure, shortened: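 Purified furin digested bead-held 8-mer peptide–cDNA fusions at 1:10 enzyme:substrate in 0.01 ml of 50 mM HEPES pH 7.5 with CaCl2 and NaCl for 7.5, 15 or 30 min. The cleavage Z-score compares sequencing counts of released DNA with furin-free reactions on a log scale, with lowess adjustment and median absolute deviation scaling.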

furin, P09958, sequence (P09958 whole entry): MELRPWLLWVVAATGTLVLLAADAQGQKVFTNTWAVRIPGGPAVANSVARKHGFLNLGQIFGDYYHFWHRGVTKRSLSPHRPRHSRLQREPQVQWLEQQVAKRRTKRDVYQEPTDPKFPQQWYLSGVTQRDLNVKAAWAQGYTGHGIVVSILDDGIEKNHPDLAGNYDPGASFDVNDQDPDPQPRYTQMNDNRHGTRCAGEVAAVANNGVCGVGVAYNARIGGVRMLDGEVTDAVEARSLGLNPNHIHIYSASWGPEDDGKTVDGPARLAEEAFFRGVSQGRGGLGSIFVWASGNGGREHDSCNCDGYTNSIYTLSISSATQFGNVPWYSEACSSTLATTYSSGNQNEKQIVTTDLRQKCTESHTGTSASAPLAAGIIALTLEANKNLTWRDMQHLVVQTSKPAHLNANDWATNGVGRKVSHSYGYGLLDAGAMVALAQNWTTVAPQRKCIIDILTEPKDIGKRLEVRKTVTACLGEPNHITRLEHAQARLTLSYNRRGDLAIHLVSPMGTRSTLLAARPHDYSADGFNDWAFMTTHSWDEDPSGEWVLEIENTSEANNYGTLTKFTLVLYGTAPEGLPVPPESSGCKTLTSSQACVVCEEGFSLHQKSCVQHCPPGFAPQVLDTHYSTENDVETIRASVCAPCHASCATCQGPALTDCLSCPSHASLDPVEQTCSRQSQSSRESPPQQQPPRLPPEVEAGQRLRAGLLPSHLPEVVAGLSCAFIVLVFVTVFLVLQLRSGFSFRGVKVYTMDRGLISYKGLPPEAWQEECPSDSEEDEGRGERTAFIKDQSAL

Row | Sequence | furin cleavage Z-score (7.5 min) | furin cleavage Z-score (15 min) | furin cleavage Z-score (30 min)
1 | CAMEECSRHLAGNASASA [HC1733] | 0.727 (inactive) | 0.671 (inactive) | 1.88
2 | CAALTGTYVYAGNASASA [HC632] | 1.19 | -0.31 (inactive) | -0.691 (inactive)
3 | CAKPDYEPPVAGNASASA [HC1312] | 0.808 (inactive) | -0.123 (inactive) | 0.46 (inactive)
4 | CAEVPCHYPSAGNASASA [HC2369] | 0.223 (inactive) | 1.34 | 1.34
5 | CAVVWCSMSYAGNASASA [HC2028] | 0.181 (inactive) | 0.241 (inactive) | 0.133 (inactive)
6 | CAVQYLYGVGAGNASASA [HC510] | -0.596 (inactive) | -1.07 (inactive) | -0.127 (inactive)
7 | CANEECSQHLAGNASASA [HC1681] | 0.726 (inactive) | 1.58 | -0.0685 (inactive)
8 | CATTPCSMSWAGNASASA [HC1886] | 0.125 (inactive) | 0.0823 (inactive) | 0.51 (inactive)
9 | CAGSSRLDRSAGNASASA [FS-1208] | 1.21 | 1.38 | 0.97 (inactive)
10 | CAAPVRRDRSAGNASASA [FS-977] | 6.44 (active) | 6.02 (active) | 5.28 (active)
11 | CASDFRRRRSAGNASASA [FS-868] | 9.07 (active) | 7.71 (active) | 7.52 (active)
12 | CAGSSRRRRSAGNASASA [FS-1334] | 9.7 (active) | 10.8 (active) | 6.42 (active)
13 | CAFSSREERSAGNASASA [FS-589] | -0.625 (inactive) | -0.927 (inactive) | -2.43 (inactive)
14 | CADLEDRDRSAGNASASA [HC487] | -0.326 (inactive) | -1.64 (inactive) | -1.38 (inactive)
15 | CAGSSREVRSAGNASASA [FS-29] | 2.81 | 4.54 (active) | 4.54 (active)
16 | CALEQALDCEAGNASASA [HC1590] | -1.94 (inactive) | 0.416 (inactive) | -0.45 (inactive)
17 | CAGLVPRGSAAGNASASA [TR1] | 0.366 (inactive) | -0.466 (inactive) | -0.254 (inactive)
18 | CAMEEQSQHLAGNASASA [HC19] | 0.113 (inactive) | 0.699 (inactive) | 0.674 (inactive)
19 | CAAIPLEVIKAGNASASA [HC850] | -0.209 (inactive) | 0.792 (inactive) | -0.386 (inactive)
20 | CAPTHYVPESAGNASASA [HC1126] | 1.82 | -1.79 (inactive) | 0.876 (inactive)
21 | CAGFRRFKRSAGNASASA [FS-240] | 8.1 (active) | 5.19 (active) | 7.05 (active)
22 | CAPSRRVKRSAGNASASA [FS-1149] | 8.11 (active) | 7.59 (active) | 5 (active)
23 | CALQRRVKRSAGNASASA [FS-1463] | 3.17 | 3.78 (active) | 1.92
24 | CALQRRKKKGAGNASASA [FS-1643] | -0.863 (inactive) | -0.718 (inactive) | 0.433 (inactive)
25 | CANQLRVKRSAGNASASA [FS-554] | 5.48 (active) | 5 (active) | 3.97 (active)
26 | CAGFRRSMDQAGNASASA [FS-2860] | -0.496 (inactive) | -0.187 (inactive) | 0.074 (inactive)
27 | CAEVVTSAWVAGNASASA [HC2203] | -1.33 (inactive) | -0.0621 (inactive) | -0.753 (inactive)
